# According to PubChem BioAssay AID652126 (The Scripps Research Institute Molecular Screening Center, 2013):
# The campaign covered roughly 370,000 compounds. About 3,700 (1%) were called active. The entries come from a sample that favours actives as a whole. A number with no mark means an inactive call.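 How the source made its calls: active means activation above the mean over all tested compounds plus 3 SD (cut at about 0.9% in these data); inactive means the rest.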
# Tested on: Nuclear hormone receptor DAF-12 (Strongyloides stercoralis)
# Experiment: ssDAF-12 driven luciferase reporter activation – cell-based, luminescence, HEK293, GRIP1 co-expression, lit1-tk-luc, primary screen (AID 652126);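 further: 0% = DMSO-only wells and 100% = 3 µM delta7-dafachronic acid wells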
# Settings: HEK293 ssDAF-12/GRIP1 lit1-tk-luc reporter, at 6.8 µM, active compounds read high, % of 3 µM dafachronic acid response
row,Compound,activation
1,COc1ccc(S[C@]2(C(=O)N(C)C)CC(=O)N(c3ccc(OC)cc3)[C@@H]2c2ccc(OC)cc2)cc1,-1.42%
2,C#CCCN([C@H](C(=O)OC)C(C)C)S(=O)(=O)c1ccc(F)cc1Br,-1.1%
3,Cc1ccc(NC(=O)c2ccc(Cl)nc2)cc1S(=O)(=O)N1CCOCC1,-1.53%
4,CN(CCO)c1cccc2c1S(=O)(=O)N(Cc1cn(Cc3ccc(C(F)(F)F)cc3)nn1)Cc1ccccc1O2,-0.96%
5,CCCCNc1cccc2c1S(=O)(=O)N[C@@H](C)CO2,-0.23%
6,CCC(C)(C)NC(=O)c1cc([N+](=O)[O-])ccc1N1CCCCC1,-1.32%
7,CCC(=O)/C(=C(/O)c1ccccc1)c1nc2ccccc2[nH]1,0.91% (active)
8,COc1ccc(-n2c(COc3ccc(C)cc3)nnc2SCC(=O)Nc2ccc(Oc3ccccc3)cc2)cc1,-1.71%
9,O=C(NC1CCC1)c1ccc(C#Cc2cccc(F)c2)c[n+]1[O-],-1.07%
10,Brc1ccc(C2CC(c3ccccc3)=Nc3ccccc3N2)cc1 (stereo unspecified),0.69%
11,O=C(O)c1cccc(S(=O)(=O)N2CC=C(c3ccccc3)CC2)c1,-1.29%
12,CCCOc1ccc(Oc2c(Cl)cnn(Cc3cccc4ccccc34)c2=O)cc1,-1.41%
13,COc1c(N2CCN(C(=S)Nc3ccccc3F)C(C)C2)c(F)cc2c(=O)c(C(=O)O)cn(C3CC3)c12 (stereo unspecified),-0.28%
14,O=C(NCc1ccc(Cl)cc1)C1CCCN(c2nc3ccccc3o2)C1 (stereo unspecified),-1.04%
15,O=S1(=O)c2c(NCc3ccco3)cccc2Oc2ccccc2CN1Cc1cn(Cc2cccc(C(F)(F)F)c2)nn1,-1.24%
16,O=C(NCc1ccco1)C1CCCN(S(=O)(=O)c2ccc(Cl)s2)C1 (stereo unspecified),0%
17,CCOc1cc(C)c(S(=O)(=O)NCc2ccccn2)cc1C,0.98% (active)
18,CCC(=O)Nc1ccc2c(c1)C(=O)N(C)[C@H]1CC[C@H](CC(=O)NCCOC)O[C@@H]1CO2,-1.05%
19,COc1cccc(N2CCN(CC(=O)N(C)Cc3ccc(F)cc3)CC2)c1,-1.79%
20,CCOc1ccc(N(CC(=O)Nc2c(C)n(C)n(-c3ccccc3)c2=O)S(=O)(=O)c2ccc(Cl)s2)cc1,-0.93%
21,O=C(Nc1ccc2c(c1)OCCO2)C1c2ccccc2OCC(=O)N1Cc1ccccn1 (stereo unspecified),-0.32%
22,O=C(CCl)NC1CCCCN(Cc2cccc(C(F)(F)F)c2)C1=O (stereo unspecified),-1.24%

row,Compound,activation
1,COc1ccc(-c2cc(-c3nnc(SCC(=O)Nc4cccc5ccccc45)n3N)[nH]n2)cc1,-1.73%
2,Cc1ccc(NC(=O)COc2coc(CN3CCc4ccccc4C3)cc2=O)cc1Cl,-1.76%
3,c1cncc(CNc2ccnc(-c3ccc4c(c3)OCO4)n2)c1,-1.42%
4,O=C(NCC1COc2ccccc2O1)c1ccc(NC(=O)c2cc(F)ccc2F)cc1 (stereo unspecified),-0.55%
5,N#CCC[C@H]1CC[C@]2(CCCN(Cc3ccc(Cl)cc3)C2)O1,-1.32%
6,Cc1ccc2cc(/C=N/Nc3ccc(C(=O)O)cc3)c(Cl)nc2c1,0.95% (active)
7,O=C(NCCC1=CCCCC1)C1CCN(S(=O)(=O)c2ccc(Cl)s2)CC1,-0.79%
8,Cc1ccc(OCc2nc3ccccc3n2C)cc1,0.93% (active)
9,Cc1ccc(C)c(NC(=O)CCS(=O)(=O)c2ccccc2)c1,-0.72%
10,Cc1ccc(-c2nnc(-n3nnc4ccccc43)c3ccccc23)cc1,-1.26%
11,COC(=O)c1ccccc1-n1cc(COC(=O)NCCc2ccccc2)nn1,-1.12%
12,Cc1ccc(C(=O)NNc2ncnc3ccccc23)cc1,1.85% (active)
13,COC(=O)[C@]12C[C@H](CC(=O)NCc3ccccc3)C(=O)N(CCC3=CCCCC3)C1=C[C@H](C(C)C)O[C@@H]2C1CC1,-1.77%
14,O=S(=O)(c1ccc(Br)cc1)c1nc(-c2ccccc2)oc1N1CCOCC1,-0.79%
15,O=C(O)c1cccc(N=NN2CCCCCC2)c1,1.23% (active)
16,CC1CCCCC1NC(=O)c1cc(=O)[nH]c2ccccc12 (stereo unspecified),-0.66%
17,Cn1c(=O)c2c(nc(NCCNC(=O)c3ccco3)n2Cc2ccccc2F)n(C)c1=O,-0.73%
18,CC(C)c1ccc(C=NNc2ccc([N+](=O)[O-])cn2)cc1,1.01% (active)
19,CSc1nc2nc3c(c(=O)n2[nH]1)CCC3,-1.17%
20,CN(CC#CCC(c1ccccc1)c1ccccc1)C(C)(C)C,1.07% (active)
21,COCCNc1nc(N)c([N+](=O)[O-])c(NCCO)n1,-1.31%
22,CC(C)(C)c1ccc(C(=O)Nc2cc(Cl)c(Br)cc2C(=O)O)cc1,-1.31%

row,Compound,activation
1,OCCC1CN(Cc2cccn2-c2nccs2)CCN1CCc1ccccc1 (stereo unspecified),1.5% (active)
2,O=C(CN1CCSCC1)N/N=C/c1ccc(Cl)cc1,1.53% (active)
3,CC(C)(C)N(CC#CCC(O)(c1ccccc1)C1CCCC1)CCO (stereo unspecified),-0.45%
4,Cc1ccc(NC(=O)c2cnc(SCC(=O)NCC3CCCO3)n(C)c2=O)cc1 (stereo unspecified),1.27% (active)
5,O=C(Oc1ccc(-c2nc(-c3ccccn3)no2)cc1)c1ccccc1,-0.56%
6,COC(=O)[C@H](C(C)C)N(CCCc1cn(Cc2ccccc2)nn1)S(=O)(=O)c1ccc(F)cc1Br,-2.17%
7,CC(C)CNS(=O)(=O)CC1NCCc2ccccc21 (stereo unspecified),-0.28%
8,O=C(Nc1nnc(-c2ccccc2)o1)c1cccc(S(=O)(=O)N2CCOCC2)c1,-0.75%
9,O=C(CCCCCN1C(=O)C2C3C=CC(C3)C2C1=O)Nc1ccccc1 (stereo unspecified),-1.12%
10,CCOC(=O)c1nc(-c2ccc3c(c2)OCO3)[nH]c1C,-1.3%
11,Cc1ccc(NC(=O)Cc2cccc(F)c2)c(S(=O)(=O)N2CCOCC2)c1,-0.55%
12,COc1ccnc(NC(=S)N2CCN(c3ncc(C(F)(F)F)cc3Cl)CC2)c1,-1.56%
13,COc1cccc(NC(=O)CC2C(=O)NCCN2C(=S)Nc2ccc(F)cc2)c1 (stereo unspecified),-1.35%
14,COc1ccc(C(=O)Nc2ccc(-n3nncc3C(C)(C)C)cc2)cc1,-1.68%
15,O=C(C1CCN(S(=O)(=O)c2ccccc2)CC1)N1CCN(C2CCCCC2)CC1,-1.32%
16,Cc1ccc(-c2nnc(SCC(=O)N/N=C/c3cccs3)n2-c2ccc(C)cc2)cc1,-0.75%
17,CCN(CC)c1nc(-c2ccccc2)cc(C(F)(F)F)c1C#N,-0.98%
18,O=C1CC[C@@H](COc2ccc3[nH]cc(-c4ccccc4)c3c2-c2ccccc2)N1,-0.33%
19,Cc1cc(NS(=O)(=O)c2ccc(NC(=O)CSc3nnc(SCc4ccc(F)cc4)s3)cc2)nc(C)n1,-1.33%
20,NS(=O)(=O)c1ccccc1NC(=O)c1c(O)c2ccccc2[nH]c1=O,1.94% (active)
21,CCOC(=O)C(=O)N(Cc1ccccc1)c1ccccc1C(=O)Nc1cc(OC)ccc1OC,-1.83%
22,O=C(CSc1nc2ccccc2n1Cc1ccccc1Cl)N/N=C\c1c[nH]c2ccccc12,-0.54%

row,Compound,activation
1,CCOc1ccc(N2CC(C(=O)N/N=C/c3sccc3C)CC2=O)cc1 (stereo unspecified),-1.57%
2,CCOC(=O)[C@]12CCCC=C1N(Cc1ccc(OC)cc1)C(=O)[C@@H]2CC(=O)NCc1cccs1,-1.35%
3,COc1ccc(CN2C(=O)N3Cc4cc(OC)ccc4C3CS2(=O)=O)cc1 (stereo unspecified),-1.71%
4,COc1ccc(/C=C2\CC3(OC(C)=O)CCCN2C3)cc1 (stereo unspecified),-1.25%
5,Cc1nn(-c2ccc([N+](=O)[O-])cc2)c(N)c1-c1ccccc1,0.95% (active)
6,COC(=O)C1CN(CCc2ccccc2)CCS(=O)(=O)N1Cc1cccc(Cl)c1 (stereo unspecified),-0.43%
7,C=CCNc1nc(Nc2ccc(Cl)cc2)nc(OC)n1,-0.26%
8,COc1cccc(NS(=O)(=O)c2ccc(-c3coc(C)n3)cc2)c1,-0.73%
9,COc1cccc(/C=C2\CC3(OC(C)=O)CCCN2C3)c1 (stereo unspecified),-1.47%
10,COC(=O)[C@]12C[C@H](CC(=O)N3CCOCC3)C(=O)N(Cc3ccc(Cl)cc3Cl)C1=C[C@H](COCc1ccccc1)O[C@@H]2C,-0.98%
11,O=C(C1CCN(S(=O)(=O)c2cnc[nH]2)CC1)N1CCN(Cc2ccc3c(c2)OCO3)CC1,1.02% (active)
12,COc1ccccc1Cc1c(-c2ccc(Cl)cc2)nc2c3ccccc3ccn12,0.62%
13,CCN(CC)C(=O)CC[C@@H]1CC[C@]2(CCCN(S(=O)(=O)C3CCCCC3)C2)O1,-1.11%
14,N/C(=N\OC(=O)Nc1ccccc1)c1ccno1,5.22% (active)
15,Cc1ccccc1NC(=O)COC(=O)c1ccc(Sc2ncn[nH]2)c([N+](=O)[O-])c1,-1.78%
16,COC(=O)C[C@H]1CC[C@H]2[C@H](COc3ccc(NC(=O)C4CC4)cc3C(=O)N2C)O1,-1.49%
17,COc1cccc(CSc2nnc(-c3cccnc3)n2Cc2ccccc2)c1,-1.73%
18,Cc1ccc(C2=Nc3c(ccc4ccccc34)C(c3ccncc3)=NN2)cc1,1.33% (active)
19,CSCCNC(=O)c1ccc2nc(Cc3ccccc3F)oc2c1,1.4% (active)
20,CC1CCN(C(=O)COC(=O)c2cc(=O)[nH]c3ccccc23)CC1,-0.23%
